The source of these data is PubChem BioAssay (Tox21).

Assay [1] in a line: qHTS assay to test for compound auto fluorescence at 535 nm (green) in HEK293 cells (AID 720680). (In general: In qHTS, concentration-response curves come from the screen itself.)
A short description of assay [2]: qHTS assay to test for compound auto fluorescence at 460 nm (blue) in HEK293 cell free culture (AID 720681). Put shortly: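 Compounds were added to cell-free DMEM with 10% FBS and fluorescence read directly. The blue channel used 405 nm excitation and 460 nm emission, with triamterene as the reference fluorophore.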
A short description of assay [3]: qHTS assay to test for compound auto fluorescence at 535 nm (green) in HEK293 cell free culture (AID 720682). Put shortly: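 Compounds were pin-transferred into cell-free DMEM with 10% FBS, and green fluorescence was read at excitation 485 nm and emission 535 nm. Intensities were expressed as fluorescein-equivalent values.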
Assay [4] in a line: qHTS assay to test for compound auto fluorescence at 590 nm (red) in HEK293 cell free culture (AID 720683). Put shortly: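 Cell-free wells of DMEM with 10% FBS received compound, and intrinsic fluorescence was read at excitation/emission 540/590 nm. Values expressed as equivalence to Rose Bengal sodium.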
Assay [5] in a line: qHTS assay to test for compound auto fluorescence at 590 nm (red) in HepG2 cell free culture (AID 720684). Put shortly: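 Compounds are added to culture medium (MEM, 10% FBS) lacking cells, then fluorescence is read at excitation 540 nm, emission 590 nm, with Rose Bengal sodium as the equivalency standard.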
Assay [6] in a line: qHTS assay to test for compound auto fluorescence at 460 nm (blue) in HepG2 cell free culture (AID 720685). A digest of the protocol: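 Compound (23 nL) or DMSO pinned into cell-free MEM with 10% FBS; blue fluorescence read at 405/460 nm excitation/emission, expressed as auto-fluorescence equivalency to triamterene.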
A short description of assay [7]: qHTS assay to test for compound auto fluorescence at 535 nm (green) in HepG2 cell free culture (AID 720686).
Assay [8] can be described thus: qHTS assay to test for compound auto fluorescence at 460 nm (blue) in HepG2 cells (AID 720687). Put shortly:
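HepG2 cells in MEM with 10% FBS, attached overnight at 37 C, were exposed to compound or DMSO for 1 hr at 37 C, 5% CO2. Blue fluorescence was read at 405/460 nm, with triamterene as reference fluorophore.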

A short description of assay [9]: qHTS assay to identify small molecule antagonists of the glucocorticoid receptor (GR) signaling pathway - cell viability counter screen (AID 720693). Further: nearly all actives have a fitted effect of over 55% in size.
Assay [10] is described as follows: qHTS assay for identifying genotoxic compounds that show differential cytotoxicity against isogenic chicken DT40 cell lines with known DNA damage response pathways - Rad54/Ku70 mutant cell line (AID 743015). Further: nearly all actives have a fitted effect of over 60% in size. Further: potency means the concentration at half of the fitted maximal effect.
A short description of assay [11]: qHTS assay to identify small molecule antagonists of the androgen receptor (AR) signaling pathway - cell viability counter screen (AID 743033; further: nearly all actives have a fitted effect of over 45% in size).
Assay [12] concerns the target Androgen receptor (Homo sapiens) (UniProt P10275). The experiment in a line: qHTS assay to identify small molecule agonists of the androgen receptor (AR) signaling pathway (AID 743036; active means well fitted activation curve with a large enough effect in the signal ratio in the repeat runs, with a control signal flat, not every such curve was filed as active; the % refers to the signal ratio). Put shortly:
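Activation was read as beta-lactamase FRET signal from LiveBLAzer B/G substrate, added for 2 h at room temperature. Before that, GeneBLAzer AR-UAS-bla GripTite (HEK293) cells had 16 h compound exposure at 37C.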

The target is the same in assay [13]. The experiment in a line: qHTS assay to identify small molecule agonists of the androgen receptor (AR) signaling pathway using the MDA cell line (AID 743040; further: nearly all actives have a fitted effect of over 20% in size). A digest of the protocol: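 Human breast carcinoma MDA-kb2 reporter cells (MMTV-luc, AR/GR elements) were treated for 16 h at 37C in 0% CO2 following a 5 h settling period. Signal was quantified by ONE-Glo luminescence.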

Assay [14] can be described thus: qHTS assay to identify small molecule antagonists of the androgen receptor (AR) signaling pathway using the MDA cell line - cell viability counter screen (AID 743041; further: nearly all actives have a fitted effect of over 45% in size). A digest of the protocol:
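Same-well cytotoxicity was assessed by CellTiter-Fluor in MDA-kb2 AR-luc cells after 16 h of compound treatment under R1881 agonism.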

The target of assay [15] is Androgen receptor (Homo sapiens) (UniProt P10275). In words: qHTS assay to identify small molecule antagonists of the androgen receptor (AR) signaling pathway using the MDA cell line (AID 743042; further: nearly all actives have a fitted effect of over 55% in size). Put shortly: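 MDA-kb2 breast carcinoma cells carrying MMTV-luciferase (AR/GR responsive) were co-treated with compounds and the agonist R1881 for 16 h at 37C. Inhibition read as ONE-Glo luminescence; CellTiter-Fluor fluorescence measured in parallel for cytotoxicity.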

A short description of assay [16]: qHTS assay for identifying genotoxic compounds that show differential cytotoxicity against isogenic chicken DT40 cell lines with known DNA damage response pathways - Rev3 mutant cell line (AID 743014). Further: nearly all actives have a fitted effect of over 55% in size. Further: potency means the concentration at half of the fitted maximal effect.
In assay [17] the target is Glucocorticoid receptor (Homo sapiens) (UniProt P04150). The experiment in a line: qHTS assay to identify small molecule agonists of the glucocorticoid receptor (GR) signaling pathway (AID 720691; active means well fitted activation curve with a large enough effect in the signal ratio in the repeat runs, not every such curve was filed as active; the % refers to the signal ratio). A digest of the protocol:
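Fluorescence intensity from LiveBLAzer B/G FRET substrate (2 h, room temperature) reports beta-lactamase expression driven by the glucocorticoid response element in GR-bla HeLa cells after 18 h compound exposure at 37 C.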

Assay [18] has the same target. In words: qHTS assay to identify small molecule antagonists of the glucocorticoid receptor (GR) signaling pathway (AID 720692; active means well fitted inhibition curve with a large enough effect in the signal ratio in the repeat runs, not every such curve was filed as active; the % refers to the signal ratio; further: potency means the concentration at half of the fitted maximal effect). A digest of the protocol: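 HeLa GR-bla cells; cmpd + dex 5 nM final, 18 h 37 C; LiveBLAzer B/G FRET substrate 2 h RT; fluorescence intensity read. Antagonist mode, qHTS.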
Assay [19] can be described thus: qHTS assay for identifying genotoxic compounds that show differential cytotoxicity against isogenic chicken DT40 cell lines with known DNA damage response pathways - wild type cell line (AID 743012). Further: nearly all actives have a fitted effect of over 60% in size. Further: potency means the concentration at half of the fitted maximal effect. Put shortly: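 Wild type DT40, 300 cells/well, ~0.5 h settle at 37 C/5% CO2; compounds in DMSO added by pintool; 40 h at 37 C/5% CO2; CellTiter-Glo, 30 min RT; luminescence.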

The target of assay [20] is Androgen receptor (Homo sapiens) (UniProt P10275). The experiment in a line: qHTS assay to identify small molecule antagonists of the androgen receptor (AR) signaling pathway (AID 743035; active means well fitted inhibition curve with a large enough effect in the signal ratio in the repeat runs, not every such curve was filed as active; the % refers to the signal ratio; further: potency means the concentration at half of the fitted maximal effect). A digest of the protocol:
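Fluorescence from a beta-lactamase FRET substrate (LiveBLAzer B/G, 2 h, room temperature) measured inhibition of R1881-stimulated signaling in GeneBLAzer AR-UAS-bla HEK293 cells exposed to compound for 16 h at 37C.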

“And” between values parts separate entries of the source, which are not always exact repeats. Identical values can stand only once. Results filed as inconclusive are left out. The source made the active and inactive calls. Unless noted, the call rests on the fitted dose curve; in most records, active means well fitted curve in the direction sought with a large enough effect in the repeat runs; inconclusive means weak or mixed curves; inactive means no such curve, though single readings can be large; an effect the other way counts as inactive or inconclusive.

Chain of Androgen receptor (Homo sapiens) (P10275 whole entry, looked up): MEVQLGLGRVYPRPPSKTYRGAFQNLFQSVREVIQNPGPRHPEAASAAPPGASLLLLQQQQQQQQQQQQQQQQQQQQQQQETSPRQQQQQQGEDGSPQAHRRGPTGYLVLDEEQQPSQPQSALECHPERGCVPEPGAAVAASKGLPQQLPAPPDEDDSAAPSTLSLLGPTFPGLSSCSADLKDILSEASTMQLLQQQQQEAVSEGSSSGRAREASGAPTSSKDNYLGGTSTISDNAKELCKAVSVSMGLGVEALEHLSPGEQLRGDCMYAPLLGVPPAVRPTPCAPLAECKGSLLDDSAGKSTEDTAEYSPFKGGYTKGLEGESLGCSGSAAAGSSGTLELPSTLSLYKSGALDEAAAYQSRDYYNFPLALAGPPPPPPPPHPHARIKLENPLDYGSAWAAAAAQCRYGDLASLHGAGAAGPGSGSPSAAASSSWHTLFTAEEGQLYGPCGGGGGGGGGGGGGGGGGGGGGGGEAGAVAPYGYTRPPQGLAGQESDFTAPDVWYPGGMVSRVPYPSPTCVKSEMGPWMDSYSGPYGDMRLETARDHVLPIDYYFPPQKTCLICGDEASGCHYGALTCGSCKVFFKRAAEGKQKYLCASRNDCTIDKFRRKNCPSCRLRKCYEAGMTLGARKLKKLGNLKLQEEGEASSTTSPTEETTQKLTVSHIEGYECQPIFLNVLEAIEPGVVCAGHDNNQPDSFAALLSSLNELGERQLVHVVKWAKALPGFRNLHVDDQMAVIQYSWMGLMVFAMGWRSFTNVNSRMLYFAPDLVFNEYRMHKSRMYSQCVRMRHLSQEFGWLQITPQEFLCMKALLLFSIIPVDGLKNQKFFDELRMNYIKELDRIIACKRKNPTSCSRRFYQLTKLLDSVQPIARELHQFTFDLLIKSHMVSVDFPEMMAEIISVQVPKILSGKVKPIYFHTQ
Chain of Glucocorticoid receptor (Homo sapiens) (P04150 whole entry, looked up): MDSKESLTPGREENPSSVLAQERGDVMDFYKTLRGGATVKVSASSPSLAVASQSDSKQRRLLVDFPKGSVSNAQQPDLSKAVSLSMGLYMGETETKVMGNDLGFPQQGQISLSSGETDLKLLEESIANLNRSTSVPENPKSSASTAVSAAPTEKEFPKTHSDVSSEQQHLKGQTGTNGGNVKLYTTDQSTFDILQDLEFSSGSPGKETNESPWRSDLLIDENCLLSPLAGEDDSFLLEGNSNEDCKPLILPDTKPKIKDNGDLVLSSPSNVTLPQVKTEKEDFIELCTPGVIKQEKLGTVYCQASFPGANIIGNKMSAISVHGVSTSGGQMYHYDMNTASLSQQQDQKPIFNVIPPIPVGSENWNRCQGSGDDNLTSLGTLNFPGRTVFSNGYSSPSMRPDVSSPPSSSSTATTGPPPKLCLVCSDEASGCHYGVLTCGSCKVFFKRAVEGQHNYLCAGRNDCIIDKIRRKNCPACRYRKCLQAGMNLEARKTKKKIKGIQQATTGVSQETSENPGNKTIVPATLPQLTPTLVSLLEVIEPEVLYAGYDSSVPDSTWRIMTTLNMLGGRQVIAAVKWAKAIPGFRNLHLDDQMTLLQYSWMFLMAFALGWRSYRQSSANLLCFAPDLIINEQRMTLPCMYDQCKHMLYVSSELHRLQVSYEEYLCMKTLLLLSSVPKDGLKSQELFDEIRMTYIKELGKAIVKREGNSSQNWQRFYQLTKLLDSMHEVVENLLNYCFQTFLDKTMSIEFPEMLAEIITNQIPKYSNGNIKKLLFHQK

For `CC(COc1ccc(Oc2ccccc2)cc1)Oc1ccccn1` (stereo not given), the compound was classed as inactive in assay [1], in [2], in assay [3], in assay [4], in assay [5] and in assay [6]. For the same compound, the outcome in [7], in assay [8], in [12] and in [15] was inactive. Also, the Potency result in assay [9], in assay [11], in assay [13] and in assay [14] was “inactive” in each case. Moreover, the Potency in assay [10] was 61.1 µM (active).
For `CC(=O)[C@H]1CC[C@H]2[C@@H]3CC[C@H]4C[C@H](O)CC[C@]4(C)[C@H]3C(=O)C[C@]12C`, the compound was classed as inactive in assay [1], in assay [2], in [3], in assay [4], in assay [5] and in [6]. Besides, the outcome in assay [7] and in [8] was inactive. Also, the Potency result in [9], in [11] and in assay [14] was “inactive” each time.
With `C=CCC1=C(C)[C@@H](OC(=O)[C@@H]2[C@@H](C=C(C)C)C2(C)C)CC1=O`, the compound was classed as inactive in assay [1], in assay [2], in assay [3], in assay [4], in assay [5] and in assay [6]. For the same compound, the compound was classed as inactive in assay [7] and in assay [8]. The values for the Potency in assay [16] and in assay [10] were 24.3 µM (active) and 15.4 µM (active), respectively. For the same compound, the Potency result in [11] was “inactive”.
As for `C1CCC(C2CCCCC2)CC1`, the result in [1], in assay [2], in [3], in assay [4], in assay [5] and in assay [6] was inactive. Further, the outcome in assay [7] and in assay [8] was inactive. For the same compound, the Potency result in [9] and in [11] was “inactive” each time. In addition, the Potency in assay [16] and in [10] was 54.5 µM (active) each time.
As for `CC1(C(=O)Nc2ccc(O)c(Cl)c2Cl)CCCCC1`, the compound was classed as inactive in [1], in assay [2], in assay [3], in assay [4], in assay [5] and in [6]. The result in assay [7] and in [8] was inactive. Besides, the Potency in assay [16] and in assay [10] was 61.1 µM (active) each time. Moreover, the Potency entry in assay [11] and in assay [14] was “inactive” in each case.
On to `[As]#[In]`, for which the compound was classed as inactive in [1], in assay [3], in [4], in assay [5], in assay [6] and in assay [7]. The compound was called inactive in assay [8] and in [17]. Moreover, the Potency entry in assay [18], in assay [9], in assay [19], in assay [16], in assay [10] and in [14] was “inactive” in each case.
For `CCC1(c2ccccc2)C(=O)NC(=O)NC1=O`, the outcome in [1], in assay [3], in assay [4], in assay [5], in assay [6] and in [7] was inactive. The call in assay [8] was inactive. In addition, the Potency result in [9], in [19], in assay [16], in [10], in assay [11] and in assay [14] was “inactive” throughout.
With `O=C1c2ccccc2C(=O)c2ccccc21`, the result in assay [1], in assay [3], in assay [4], in assay [5], in assay [6] and in [7] was inactive. For the same compound, in assay [8], the compound was classed as inactive. Also, the Potency result in [9], in [19], in assay [16], in [10] and in [11] was “inactive” in each case.
With `Cc1ncsc1CCCl`, the compound was classed as inactive in [1], in [3], in assay [4], in assay [5], in assay [6] and in [7]. In addition, the compound was called inactive in assay [8] and in assay [17]. Moreover, the Potency entry in assay [9], in assay [16], in assay [10] and in assay [14] was “inactive” each time.
Take `CCCSP(=S)(OCC)Oc1ccc(Cl)cc1Cl` (stereo not given): the compound was classed as inactive in assay [1], in assay [3], in [4], in [5], in assay [6] and in assay [7]. The call in [8] and in assay [17] was inactive. Further, the Potency result in assay [9], in assay [11] and in assay [14] was “inactive” in each case. The Potency in assay [10] is 61.1 µM (active).
Regarding `CC(=O)CCc1ccc2c(c1)OCO2`, the compound was called inactive in [1], in assay [3], in [4], in [5], in assay [6] and in assay [7]. For the same compound, in assay [8], the result was inactive. For the same compound, the Potency entry in [9], in [16], in assay [10] and in assay [14] was “inactive” throughout.
Take `O=CNC(N1CCN(C(NC=O)C(Cl)(Cl)Cl)CC1)C(Cl)(Cl)Cl` (stereo not given): the compound was called inactive in assay [1], in assay [3], in assay [4], in assay [5], in [6] and in [7]. Further, the call in assay [8], in [17], in assay [12] and in assay [15] was inactive. Also, the Potency result in [18], in assay [9], in [11], in assay [13] and in assay [14] was “inactive” throughout. Besides, the Potency in assay [16] is 61.1 µM (active); in assay [20] it was 6.16 µM (active).
Turning to `C[C@]1(O)CC[C@H]2[C@@H]3CCC4=CC(=O)CC[C@]4(C)[C@@]3(F)[C@@H](O)C[C@@]21C`, the compound was classed as inactive in assay [1], in assay [3], in [4], in assay [5], in [6] and in assay [7]. The outcome in [8] and in assay [17] was inactive. Besides, in assay [18], the Potency was 1.51 µM (active) and 620 nM (active). For the same compound, the Potency result in assay [9], in [16], in assay [10], in assay [11] and in assay [14] was “inactive” throughout.
As to `CCOP(=S)(Oc1cnc(C(C)(C)C)nc1)OC(C)C` (stereo not given), the result in assay [1], in [3], in assay [4], in assay [5], in assay [6] and in [7] was inactive. For the same compound, the outcome in [8] was inactive. Besides, the Potency entry in assay [18], in assay [9], in [11] and in assay [14] was “inactive” in each case. Also, the Potency in assay [19] is 54.5 µM (active); in assay [16], 27.3 µM (active); in [10], 48.6 µM (active).
